Values joined by “and” are separate entries in the source; they are usually repeats but may differ in a detail not shown here. Identical values can stand only once. Inconclusive results are not listed. Active and inactive are the calls of the source. Calls follow the shape of the dose curve; as a rule, active = well fitted inhibition curve with a large enough effect; inconclusive = small, poorly fitted or top-dose-only effect; inactive = flat fitted curve, though single readings scatter. Positions of bridges follow the written chain, without caps; N, C: chain ends. Non-standard residues stand in square brackets, D forms with d. Residues, ends and D or L forms follow the SMILES beside them. ξ: configuration not given here. *: point of attachment. Octanoyl(6-Me) = CCC(C)CCCCC(=O)*; ξThr(3R) = C[C@@H](O)C(N)C(=O)O; dDab = NCC[C@@H](N)C(=O)O; Dab = NCC[C@H](N)C(=O)O
Tests used:
Experiment in all cases: Cytotoxic Profiling of Annotated Libraries Using Quantitative High-Throughput Screening (AID 1296008); also: nearly all actives have a fitted effect of over 60% in size
Conditions in all cases: Five cell lines viability, CellTiter-Glo ATP luminescence, 48-72 h; max response: active compounds read low
CRL-7250 = normal cell line; tested on: CRL-7250
How it was run: (§1)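 Compounds were pin-transferred onto cells and incubated 48 or 72 hr at 37 degree Celsius, 95% humidity. CellTiter-Glo was added, plates sat 10 min at room temperature, then ATP-coupled luminescence was imaged as the viability read-out.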

HaCat = tested on: HaCat
How it was run: as §1

KB-3-1 = tested on: KB-3-1
How it was run: as §1

NIH3T3 = tested on: NIH3T3
How it was run: as §1

HEK293 = tested on: HEK293
How it was run: as §1
% is scaled to controls: 0 for no effect and ±100 for the full control effect; potency is read from the fitted curve at half-maximal effect.

CC(C)OC(=O)[C@H](C)N[P@](=O)(OC[C@H]1O[C@@H](n2ccc(=O)[nH]c2=O)[C@](C)(F)[C@H]1O)Oc1ccccc1
inactive: max response (CRL-7250) -5.93% | max response (HaCat) -9.66% | max response (KB-3-1) 1.17% | max response (NIH3T3) -9.86%

C=C[C@@H]1CN2CCC1C[C@H]2[C@H](O)c1ccnc2ccc(OC)cc12 (some centres not stated)
inactive: max response (CRL-7250) 3.01% | max response (HaCat) -13.1% | max response (KB-3-1) -2.72% | max response (NIH3T3) 3.02%

CCN(C(=O)c1c(O)c2c(Cl)cccc2n(C)c1=O)c1ccccc1
inactive: outcome (HaCat) | max response (KB-3-1) 3.28% | max response (NIH3T3) -5.88%
active: Potency (CRL-7250) 5.9 µM

COc1cc(OC)cc(-c2ccc3ncc4ccc(=O)n(-c5ccc(N6CCNCC6)c(C(F)(F)F)c5)c4c3c2)c1
active: Potency (CRL-7250) 10.5 µM | Potency (HEK293) 3.72 µM | Potency (NIH3T3) 14.8 µM

COc1cc(C=CC(=O)CC(=O)C=Cc2ccc(O)c(OC)c2)ccc1O
active: Potency (CRL-7250) 34 µM | Potency (HEK293) 24.1 µM | Potency (KB-3-1) 38.2 µM

C=CC(=O)Nc1ccc2ncnc(Nc3ccc(OCc4cccc(F)c4)c(Cl)c3)c2c1
active: Potency (CRL-7250) 14.6 µM | Potency (HaCat) 1.87 µM and 580 nM | Potency (KB-3-1) 9.35 µM

N=c1ccn2c(n1)O[C@H]1[C@@H](O)[C@@H](CO)O[C@H]12
inactive: max response (CRL-7250) -13.3% | max response (KB-3-1) -23.9%
active: Potency (HEK293) 4.18 µM | Potency (NIH3T3) 3.32 µM

O=C(Nc1nnc(-c2ccco2)o1)c1cc(-c2ccccc2)nc2ccccc12
active: Potency (CRL-7250) 16.6 µM
inactive: max response (HaCat) -46%

CC(C)c1cc(C(C)C)c(CC(=O)NS(=O)(=O)Oc2c(C(C)C)cccc2C(C)C)c(C(C)C)c1
inactive: max response (CRL-7250) 4.74% and 1.75% | max response (HaCat) 0.698% and -52.4% | max response (KB-3-1) 0.649%

Cc1ccc2nc(NCCN)c3ncc(C)n3c2c1
active: Potency (CRL-7250) 16.6 µM | Potency (HEK293) 4.18 µM | Potency (KB-3-1) 3.32 µM

CC(N[C@H]1CCCC[C@H]1NC(=O)c1ccc(Cl)cc1)c1cccc2ccccc12 (some centres not stated)
inactive: max response (CRL-7250) 2.81% | outcome (HaCat) | max response (KB-3-1) 1.61% | max response (NIH3T3) -12.9%

Oc1cc(-c2nc(-c3ccccc3)[nH]c2-c2ccncc2)ccc1Cl
active: Potency (HEK293) 23.5 µM
inactive: max response (CRL-7250) -23.8% | max response (KB-3-1) -18.3%

COc1cc2c(Nc3ccc(Cl)c(Cl)c3F)ncnc2cc1OCC1C[C@@H]2CN(C)C[C@H]2C1
active: Potency (CRL-7250) 9.35 µM | Potency (KB-3-1) 5.9 µM
inactive: max response (HaCat) -106%

Cn1cnc2c(F)c(Nc3ccc(Br)cc3F)c(C(=O)NOCCO)cc21
active: Potency (CRL-7250) 23.5 µM and 7.31 µM
inactive: max response (HEK293) -7.34% | max response (KB-3-1) -0.774% and -5.49%

CC(C)c1cnn2c(NCc3ccccc3)cc(NCCCCCCN)nc12
inactive: outcome (CRL-7250) | outcome (HaCat) | max response (KB-3-1) 3.97% | max response (NIH3T3) 0.624%

CCCCC(=O)O[C@]1(C(=O)CO)[C@@H](C)C[C@H]2[C@@H]3CCC4=CC(=O)C=C[C@]4(C)[C@@]3(F)[C@@H](O)C[C@@]21C
inactive: outcome (CRL-7250) | max response (HEK293) 3.05% | outcome (KB-3-1) | max response (NIH3T3) -1.65%

NS(=O)(=O)OC[C@@H]1C[C@@H](n2ccc3c(N[C@H]4CCc5ccccc54)ncnc32)C[C@H]1O
active: Potency (CRL-7250) 2.64 µM | Potency (HEK293) 0.526 µM
inactive: max response (NIH3T3) -27.1%

CCOC(=O)N1CCN([N+]([O-])=NOc2ccc([N+](=O)[O-])cc2C#N)CC1
inactive: max response (HaCat) -20.9%
active: Potency (CRL-7250) 5.26 µM | Potency (KB-3-1) 16.6 µM

CCS(=O)(=O)Nc1ccc2[nH]c(O)c(C(=Nc3ccc(CN4CCCCC4)cc3)c3ccccc3)c2c1
active: Potency (CRL-7250) 1.32 µM | Potency (HEK293) 0.743 µM | Potency (KB-3-1) 9.35 µM | Potency (NIH3T3) 0.264 µM

Cc1ccccc1C(=O)Nc1ccc(C(=O)N2CCCC(O)c3cc(Cl)ccc32)c(C)c1 (configuration not stated)
inactive: max response (CRL-7250) -23.5% | max response (HaCat) 1.52% | outcome (KB-3-1) | max response (NIH3T3) -21%

CCc1cc(C(C)=NOCc2ccc(C3CCCCC3)c(C(F)(F)F)c2)ccc1CN1CC(C(=O)O)C1
inactive: max response (CRL-7250) 2.27% | outcome (HaCat) | outcome (KB-3-1) | max response (NIH3T3) -5.84%

CCNC(=O)c1cc2c(-c3cc(OCCN4CCCC4)c(Cl)cc3Cl)nc(N)nc2s1
active: Potency (CRL-7250) 4.69 µM | Potency (HEK293) 0.418 µM | Potency (NIH3T3) 2.35 µM

C[C@@H]1CC[C@@]2(OC1)OC1CC3C4CC=C5CC(O)CCC5(C)C4CCC3(C)C1[C@@H]2C (some centres not stated)
active: Potency (HEK293) 10.5 µM
inactive: max response (CRL-7250) -6.42% | max response (KB-3-1) -6.71% | max response (NIH3T3) -12.1%

Cn1c(Nc2ccc(C(F)(F)F)cc2)nc2cc(Oc3ccnc(-c4ncc(C(F)(F)F)[nH]4)c3)ccc21
active: Potency (CRL-7250) 0.372 µM | Potency (HEK293) 26.4 µM | Potency (KB-3-1) 11.8 µM

CCCCCCCCCCCCCCCC(=O)OC[C@@H](NC(=O)C(Cl)Cl)[C@H](O)c1ccc([N+](=O)[O-])cc1
inactive: max response (CRL-7250) -9.61% | outcome (HaCat) | outcome (KB-3-1) | max response (NIH3T3) 0.666%

COc1ccc2cc([S+]([O-])Cc3ncc(C)c(OC)c3C)nc2c1
inactive: outcome (CRL-7250) | max response (HaCat) 3.09% | outcome (KB-3-1) | max response (NIH3T3) -6.22%

CC(C)C[C@H](NC(=O)[C@@H](NC(=O)c1cccc(-c2ccccc2)n1)[C@@H](C)O)B(O)O
active: Potency (CRL-7250) 0.092 µM | Potency (HaCat) 526 nM and 580 nM | Potency (KB-3-1) 187 nM and 184 nM | Potency (NIH3T3) 118 nM and 116 nM

O=C1c2c(O)cccc2[C@@H]([C@@H]2O[C@H](CO)[C@@H](O)[C@H](O)[C@H]2O)c2cc(CO)cc(O)c21
inactive: max response (CRL-7250) -3.91% | max response (HaCat) -8.19% | outcome (KB-3-1) | max response (NIH3T3) 4.49%

C[C@@H]1C(=O)O[C@H]2CC34[C@H]5C[C@@H](C(C)(C)C)C36[C@H](OC(=O)[C@@H]6O)O[C@@]4(C(=O)O5)[C@]21O (some centres not stated)
inactive: outcome (CRL-7250) | outcome (HaCat) | max response (KB-3-1) 2.09% | outcome (NIH3T3)

CC(=O)OC[C@@H]1O[C@@H](n2ccc(=O)[nH]c2=O)[C@H](OC(C)=O)[C@H]1OC(C)=O
inactive: max response (CRL-7250) -3.38% | max response (HaCat) -10.5% | max response (KB-3-1) -0.144% | max response (NIH3T3) -12.5%

C=C1C(=CC=C2CCC[C@]3(C)[C@@H]([C@H](C)CCCC(C)(C)O)CC[C@@H]23)C[C@@H](O)C[C@@H]1O
inactive: max response (CRL-7250) -5.17% | outcome (HaCat) | max response (KB-3-1) -11.2%
active: Potency (NIH3T3) 0.0033 µM

CCC(C)CCCCC(=O)N[C@@H](CCN)C(=O)NC(C(=O)N[C@H](CCN)C(=O)N[C@@H]1CCNC(=O)C([C@@H](C)O)NC(=O)[C@@H](CCN)NC(=O)[C@@H](CCN)NC(=O)[C@@H](CC(C)C)NC(=O)[C@H](Cc2ccccc2)NC(=O)[C@H](CCN)NC1=O)[C@@H](C)O (stereo partly drawn) ({Octanoyl(6-Me)}-[Dab][ξThr(3R)][dDab][dDab][Dab]F[dL][dDab][dDab][ξThr(3R)]; lactam 4-C)
inactive: outcome (CRL-7250) | max response (HaCat) 0.455% | max response (KB-3-1) 0.786% | outcome (NIH3T3)

CC(=O)[C@]1(O)Cc2c(O)c3c(c(O)c2[C@@H](O[C@H]2C[C@H](N)[C@@H](O)[C@H](C)O2)C1)C(=O)c1ccccc1C3=O
active: Potency (CRL-7250) 1.48 µM | Potency (HaCat) 0.743 µM | Potency (KB-3-1) 0.469 µM | Potency (NIH3T3) 0.264 µM

COc1ccc(C(C)=O)c(O)c1
inactive: max response (CRL-7250) -6.37% | max response (HaCat) -4.96% | max response (KB-3-1) 4.34% | max response (NIH3T3) 2.86%

C[C@H](NC(=O)[C@@H](O)c1cc(F)cc(F)c1)C(=O)N[C@@H]1C(=O)N(C)c2ccccc2-c2ccccc21
inactive: max response (CRL-7250) -10.4% | max response (HaCat) -6.76% | max response (KB-3-1) -9.73% | max response (NIH3T3) -4.85%

C=CC[C@@H]1C=C(C)C[C@H](C)C[C@H](OC)[C@H]2O[C@@](O)(C(=O)C(=O)N3CCCC[C@H]3C(=O)O[C@H](C(C)=C[C@@H]3CC[C@H](O)[C@H](OC)C3)[C@@H](C)[C@@H](O)CC1=O)[C@@H](C)C[C@@H]2OC
inactive: max response (CRL-7250) -10% | outcome (HaCat) | outcome (KB-3-1) | outcome (NIH3T3)

O=C1CSC(=O)N1C(CCc1ccncc1)COc1ccc(-c2cccc([N+](=O)[O-])c2)cc1 (configuration not stated)
inactive: max response (CRL-7250) -33.8% | max response (HaCat) -30.8% | max response (KB-3-1) -6.99% | max response (NIH3T3) -3.92%

Cn1cnc(=N)c2[nH]cnc21
active: Potency (CRL-7250) 8.33 µM | Potency (HaCat) 13.2 µM | Potency (KB-3-1) 10.5 µM | Potency (NIH3T3) 9.35 µM

CC(=CC(=O)Nc1ccccc1C(=O)O)c1ccc2ccccc2c1
inactive: max response (CRL-7250) -3.34% | outcome (HaCat) | max response (KB-3-1) -21% | max response (NIH3T3) -22.4%

O=C(Nc1cccc(Nc2ncc(Br)c(NCCc3cnc[nH]3)n2)c1)N1CCCC1
active: Potency (CRL-7250) 4.18 µM | Potency (HaCat) 9.35 µM | Potency (KB-3-1) 1.32 µM | Potency (NIH3T3) 4.69 µM

O=C(NCc1ccccc1)[C@H](Cc1ccccc1)NC(=O)[C@@H]1O[C@@H]1C(=O)NCCc1ccc(O)cc1
inactive: outcome (CRL-7250) | outcome (HaCat) | max response (KB-3-1) 8.9% | max response (NIH3T3) 3.87%

CCCNS(=O)(=O)Nc1ncnc(OCCOc2ncc(Br)cn2)c1-c1ccc(Br)cc1
inactive: max response (CRL-7250) -8.99% | outcome (HaCat) | outcome (KB-3-1) | max response (NIH3T3) -4.31%

C[C@@]12C[C@@]3(O)O[C@@H](O1)[C@]1(COC(=O)c4ccccc4)[C@@H]3C[C@@]12O[C@@H]1O[C@H](CO)[C@@H](O)[C@H](O)[C@@H]1O
inactive: max response (CRL-7250) 4.21% | outcome (HaCat) | outcome (KB-3-1) | outcome (NIH3T3)

O=C1c2cccc(O)c2C(=O)c2c(O)cc(CO)cc21
inactive: max response (CRL-7250) -9.37% | max response (HaCat) -18.1% | max response (KB-3-1) -6.13% | max response (NIH3T3) -5.61%

Source: PubChem BioAssay (NCATS)
